Our source for the cell viability values is the supplement of paper PMC6992640.

Test systems include HCI01; HCI09; HCI11; HCI13; HCI16; UCD52; WHIM2; WHIM30; HCI03.
Common to all, as to assay: cell viability (% of vehicle); higher = less cytotoxic
Holding throughout (conditions): 10 µM; 72 h

± gives the standard deviation of the averaged measurements.
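Also: PDX cells carrying CMV promoter-driven luciferase, viability read as total photon flux per second by IVIS imaging following D-luciferin, vehicle control 0.1% DMSO.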

Regarding `OCC1OC(O)C(O)C(O)C1O` [Dextrose (D-glucose)], the cell viability with HCI01 turned out to be 123.4 ± 0.67; in the assay on HCI09 (cells of a triple-negative luminal androgen receptor type breast cancer xenograft), 106 ± 1.3; in the assay with HCI11 it was 125; with HCI13 it was 124 ± 6.9; in the assay with HCI16, 110; in the assay on UCD52 (cells of a triple-negative basal-like breast cancer xenograft), 88.77 ± 0.6. The cell viability was found to be 105 ± 3.9 with WHIM2 and 153 ± 12 in the assay on WHIM30 (cells of a triple-negative basal-like breast cancer xenograft).

For the compound `CCCc1nc(C(C)(C)O)c(C(=O)OCc2oc(=O)oc2C)n1Cc1ccc(-c2ccccc2-c2nn[nH]n2)cc1` [Olmesartan medoxomil], the cell viability with HCI03 is 150; with HCI09, 110 ± 1.2; in the assay with HCI11, 162; in the assay with HCI13, 128 ± 2.5; with HCI16, 182; in the assay on UCD52, 168 ± 28. In addition, the cell viability was 105 ± 20 with WHIM2 and 177 ± 30 in the assay with WHIM30.

Consider `CC1(C)CCC(CN2CCN(c3ccc(C(=O)NS(=O)(=O)c4ccc(NCC5CCOCC5)c([N+](=O)[O-])c4)c(Oc4cnc5[nH]ccc5c4)c3)CC2)=C(c2ccc(Cl)cc2)C1`, for which the cell viability in the assay on HCI01 (cells of a triple-negative basal-like breast cancer xenograft) turned out to be 83.9 ± 55; in the assay on HCI09 it was 61.5 ± 30; in the assay with HCI11 it was 68.4; in the assay on HCI13 (cells of an ER-positive luminal breast cancer xenograft), 129 ± 10; in the assay on HCI16 (cells of a triple-negative basal-like breast cancer xenograft), 80; in the assay with UCD52 it was 101 ± 14. The cell viability in the assay on WHIM2 (cells of a triple-negative basal-like breast cancer xenograft) was determined as 151 ± 32; in the assay with WHIM30, 99.4 ± 53.

`CC(=O)OCC(=O)C1CCC2C3CCC4=CC(=O)CCC4(C)C3CCC12C` (stereo unspecified) [Deoxycorticosterone acetate]: the cell viability with HCI03 was 132; in the assay with HCI09 it was 95.7 ± 46; in the assay on HCI11 (cells of an ER-positive luminal breast cancer xenograft) it was 112; with HCI13, 141 ± 23; with HCI16 it was 135; in the assay on UCD52 it was 139 ± 19. Also, the cell viability is 140 ± 10 with WHIM2 and 164 ± 12 with WHIM30.

Take `CNCCc1ccccn1.Cl.Cl` [Betahistine 2HCl]: the cell viability in the assay with HCI03 was found to be 134; in the assay on HCI09, 103 ± 23; with HCI11, 140; in the assay with HCI13, 89.7 ± 17; with UCD52, 133 ± 48; with WHIM2, 93.5 ± 30. Also, in the assay with WHIM30, the cell viability is 186 ± 14.

Regarding `COC1=CC(=O)C[C@@H](C)[C@]12Oc1c(Cl)c(OC)cc(OC)c1C2=O` [Griseofulvin], the cell viability in the assay on HCI01 was determined as 127 ± 7.9; in the assay with HCI09, 141 ± 30; in the assay on HCI11 it was 98.7; with HCI13 it was 128 ± 5.8; with HCI16 it was 128; in the assay with UCD52 it was 136 ± 24. Further, the values for the cell viability with WHIM2 and with WHIM30 were 121 ± 36 and 190 ± 15, respectively.

Regarding `Nc1nc(NC2CC2)c2ncn(C3C=CC(CO)C3)c2n1` (stereo unspecified) [Abacavir], the cell viability with HCI01 came out at 173 ± 35; in the assay on HCI11, 118; in the assay with HCI13, 193 ± 30; in the assay with HCI16 it was 121; in the assay on WHIM2, 179 ± 28.

For the compound `CO[C@H]1C[C@@H]2CC[C@@H](C)[C@@](O)(O2)C(=O)C(=O)N2CCCC[C@H]2C(=O)O[C@H]([C@@H](C)C[C@@H]2CC[C@@H](OCCO)[C@H](OC)C2)CC(=O)[C@H](C)/C=C(\C)[C@@H](O)[C@@H](OC)C(=O)[C@H](C)C[C@H](C)/C=C/C=C/C=C/1C` [Everolimus (RAD001)], the cell viability amounted to 69.8 in the assay with HCI03; 27.5 ± 4 in the assay with HCI09; 102 with HCI11; 54.91 ± 0.39 in the assay on HCI13; 179 in the assay with HCI16; 55.2 ± 9.9 in the assay on UCD52. Besides, the cell viability in the assay on WHIM2 stood at 41.9 ± 4.8; in the assay with WHIM30, 160 ± 35.

Take `CN1CCN(c2ccc3c(c2)NC(=C2C(=O)N=c4cccc(F)c4=C2N)N3)CC1` [Dovitinib (TKI-258, CHIR-258)]: the cell viability was found to be 92.5 ± 18 in the assay with HCI01; 49.8 ± 24 in the assay with HCI09; 79 with HCI11; 125 ± 32 with UCD52; 69.8 ± 20 in the assay on WHIM2; 104 ± 1.8 with WHIM30.
